Assay outcomes as filed in PubChem BioAssay.
NR5A2 inv ag = LRH-1 (NR5A2) inverse agonists, primary screen, cell-based, luminescence, HEK293T, StAR-luciferase reporter. inhibition, % at 3.6 µM. hit rate 0.13% among 360,000. Nuclear receptor subfamily 5 group A member 2 (Homo sapiens), O00482. LRH-1 transfected, 24 h;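 active means inhibition above the mean inhibition of all tested compounds plus 3 SD, cut at about 73% in these data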
Target sequence (O00482 whole entry, looked up): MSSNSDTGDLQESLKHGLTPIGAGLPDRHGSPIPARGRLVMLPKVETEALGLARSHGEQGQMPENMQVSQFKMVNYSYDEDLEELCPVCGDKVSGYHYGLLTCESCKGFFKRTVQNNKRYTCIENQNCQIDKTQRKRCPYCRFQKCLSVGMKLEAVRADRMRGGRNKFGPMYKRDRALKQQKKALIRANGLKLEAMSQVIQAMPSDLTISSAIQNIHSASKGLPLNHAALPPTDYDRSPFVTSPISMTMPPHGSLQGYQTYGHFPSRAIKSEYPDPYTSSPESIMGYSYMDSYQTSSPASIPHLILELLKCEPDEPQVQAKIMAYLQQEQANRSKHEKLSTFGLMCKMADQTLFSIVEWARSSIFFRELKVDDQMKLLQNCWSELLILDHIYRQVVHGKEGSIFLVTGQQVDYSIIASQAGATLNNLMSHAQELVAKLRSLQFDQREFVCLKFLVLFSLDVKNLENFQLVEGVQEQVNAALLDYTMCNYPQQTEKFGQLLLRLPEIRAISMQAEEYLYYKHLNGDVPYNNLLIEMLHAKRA
COUP-TFII inh = NR2F2 transcriptional activity inhibitors, primary screen, cell-based, luciferase reporter, HEK293T, luminescence; COUP transcription factor 2 (Homo sapiens), P24468; HEK293T NGFI-A luciferase reporter; inhibition, % at 8.6 µM; hit rate 0.7% among 370,000;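 active means inhibition above a per-plate cutoff, mean inhibition of test wells between control levels plus 3 SD, cut at about 38% in these data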;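 further: cells cotransfected with COUP-TFII expression vector driving the NGFI-A reporter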
NCOA3 inh = SRC3 coactivator transcriptional activity inhibitors, primary screen, cell-based, luminescence; Nuclear receptor coactivator 3 (Homo sapiens), Q9Y6Q9; HEK293 GAL4-SRC3 luciferase reporter; inhibition, % at 3.6 µM; hit rate 0.17% among 360,000; AID 588352, 2011;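 active means inhibition above a per-campaign cutoff, the mean of all compounds plus 3 SD, cut at about 60% in these data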;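 further: higher means less SRC3-driven luciferase light from the GAL4 reporter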
NCOA2 inhibitor = inhibition of GAL4-SRC2 driven luciferase reporter, primary screen, SRC2 inhibitor project, cell-based, luminescence; hit rate 0.17% among 370,000; inhibition, % at 9 µM; Nuclear receptor coactivator 2 (Homo sapiens), Q15596; HEK293 GAL4-SRC2 luciferase reporter;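 active means inhibition above the mean inhibition of all tested compounds plus 3 SD, set per campaign, cut at about 52% in these data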
GalR3 antag = GalR3 antagonists in HEK293 cells, primary screen, cell-based, fluorescence readout | HEK293 GalR3-CNG cAMP membrane potential fluorescence; galR3 body fused to GalR1 C-terminus | inhibition, % at 3 µM | hit rate 0.44% among 360,000;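 active means inhibition above the screen-wide average plus 3 SD, cut at about 13% in these data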;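 further: forskolin and galanin both at EC90 stimulate the cells; cAMP rise reported by CNG channel membrane potential dye signal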
NCOA1 inh = SRC1 coactivator transcriptional activity inhibitors, primary screen, cell-based, luminescence; AID 588354, 2011; HEK293 GAL4-SRC1 luciferase reporter; inhibition, % at 3.6 µM; hit rate 0.12% among 360,000;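 active means inhibition above the campaign mean plus 3 SD, with each screening campaign given its own cutoff, cut at about 60% in these data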
Gal4-VP16 ctr = Gal4-VP16 luciferase reporter inhibitors, counter-screen for COUP-TFII antagonist project, cell-based, luminescence, HEK293. shares compounds with COUP-TFII inh. inhibition, % at 8.5 µM. hit rate 25% among 2,500. AID 687007, 2013; in the data active means inhibition above about 13%
COUP-TFII conf = NR2F2 transcriptional activity inhibitors, confirmation, cell-based, luciferase reporter, HEK293, triplicate; shares compounds with COUP-TFII inh; hit rate 45% among 2,500; HEK293 NGFI-A luciferase reporter, luminescence; inhibition, % at 8.5 µM;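 active means mean inhibition over three repeats above a set limit taken from the earlier primary screen, cut at about 38% in these data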
Numbers stand for hits. The list is not random: actives were taken first. Their share in the collection is about 1.1%.

Results for O=C(c1ccc(NS(=O)(=O)c2cccs2)cc1)N1CCOCC1 ?
NR5A2 inv ag: inactive; COUP-TFII inh: inactive; NCOA3 inh: inactive; NCOA2 inhibitor: inactive; GalR3 antag: inactive; NCOA1 inh: inactive

Results for COC(=O)c1cc(-c2cccs2)c(=O)n2c1CCC2 ?
COUP-TFII inh: inactive; NCOA2 inhibitor: inactive

What do the screens show for `CCCCCCC[N+](CC)(CC)CCCCc1ccc(Cl)cc1`?
NR5A2 inv ag: inactive; COUP-TFII inh: 40.8; NCOA3 inh: inactive; NCOA2 inhibitor: inactive; GalR3 antag: inactive; NCOA1 inh: inactive; Gal4-VP16 ctr: 14.8; COUP-TFII conf: inactive

What do the screens show for `CC(=O)c1ccc(N2CCN(C(=O)/C=C/c3ccc(S(=O)(=O)NCc4ccco4)cc3)CC2)cc1`?
NR5A2 inv ag: inactive; COUP-TFII inh: 53.5; NCOA3 inh: inactive; NCOA2 inhibitor: inactive; GalR3 antag: inactive; NCOA1 inh: inactive; Gal4-VP16 ctr: inactive; COUP-TFII conf: inactive

What do the screens show for `O=C(N/N=C\c1ccc(-c2ccc([N+](=O)[O-])cc2)o1)c1ccc2c(c1)OCO2`?
NR5A2 inv ag: inactive; COUP-TFII inh: inactive; NCOA3 inh: inactive; NCOA2 inhibitor: inactive; GalR3 antag: inactive; NCOA1 inh: inactive

How did O=C(CSc1nnc(SCc2cccc3ccccc23)s1)Nc1ccc(S(=O)(=O)Nc2nccs2)cc1 do in these assays?
COUP-TFII inh: inactive; NCOA2 inhibitor: inactive

What do the screens show for `CN1/C(=C/c2cccc[n+]2C)Sc2ccccc21`?
NR5A2 inv ag: inactive; COUP-TFII inh: 53; NCOA3 inh: inactive; NCOA2 inhibitor: inactive; GalR3 antag: inactive; NCOA1 inh: inactive; Gal4-VP16 ctr: inactive; COUP-TFII conf: 48

What do the screens show for `Cc1cccc(-c2nnc(SCC(=O)Nc3ccc(OCc4ccccc4)cc3)n2Cc2ccco2)c1`?
COUP-TFII inh: inactive; NCOA2 inhibitor: inactive

What do the screens show for `O=C(Nc1ccccc1C(=O)O)c1cc(S(=O)(=O)N2CCCCC2)c(Cl)cc1Cl`?
NR5A2 inv ag: inactive; COUP-TFII inh: 40; NCOA3 inh: inactive; NCOA2 inhibitor: inactive; GalR3 antag: inactive; NCOA1 inh: inactive; Gal4-VP16 ctr: inactive; COUP-TFII conf: inactive

What do the screens show for `N#Cc1ccccc1N1CCN(S(=O)(=O)c2ccc3c(c2)CCC(=O)N3)CC1`?
COUP-TFII inh: inactive; NCOA2 inhibitor: inactive

Results for O=C(/C=C/c1cccs1)NC(=S)NNC(=O)c1ccccc1O ?
NR5A2 inv ag: 88; COUP-TFII inh: 60; NCOA3 inh: 80; NCOA2 inhibitor: inactive; GalR3 antag: inactive; NCOA1 inh: 65; Gal4-VP16 ctr: 21; COUP-TFII conf: 63

Results for COc1ccc(N(C)S(=O)(=O)c2cccc(C(=O)Nc3nc4ccccc4[nH]3)c2)cc1 ?
NR5A2 inv ag: inactive; COUP-TFII inh: inactive; NCOA3 inh: inactive; NCOA2 inhibitor: inactive; GalR3 antag: inactive; NCOA1 inh: inactive

How did Cc1c(/C(O)=C2/C(=O)C(=O)N(CCN3CCOCC3)C2c2ccco2)cnn1-c1ccccc1 (stereo unspecified) do in these assays?
NR5A2 inv ag: inactive; COUP-TFII inh: 60.0; NCOA3 inh: inactive; NCOA2 inhibitor: inactive; GalR3 antag: inactive; NCOA1 inh: inactive; Gal4-VP16 ctr: inactive; COUP-TFII conf: 45.8

Results for COc1cccc(C(=O)NCC2(c3ccccc3)CCCC2)c1OC ?
NR5A2 inv ag: inactive; COUP-TFII inh: 44.9; NCOA3 inh: inactive; NCOA2 inhibitor: inactive; GalR3 antag: inactive; NCOA1 inh: inactive; Gal4-VP16 ctr: inactive; COUP-TFII conf: inactive

How did O=C(NCCN1CCC(n2c(=O)[nH]c3ccccc32)CC1)c1ccc(C(F)(F)F)cc1C(F)(F)F do in these assays?
NR5A2 inv ag: inactive; COUP-TFII inh: 44; NCOA2 inhibitor: inactive; GalR3 antag: inactive; Gal4-VP16 ctr: inactive; COUP-TFII conf: inactive

Results for O=S(=O)(/C(=C/c1ccc(C(F)(F)F)cc1)c1nc2ccccc2[nH]1)c1ccccc1 ?
NR5A2 inv ag: inactive; COUP-TFII inh: 49; NCOA3 inh: inactive; NCOA2 inhibitor: inactive; GalR3 antag: inactive; NCOA1 inh: inactive; Gal4-VP16 ctr: 67; COUP-TFII conf: 62

Results for C=CCn1c(Cc2cccs2)nnc1SCC(=O)Nc1ccc(OCc2ccccc2)cc1 ?
COUP-TFII inh: inactive; NCOA2 inhibitor: inactive

Results for CC(C)c1ccc(CC(=O)N2CCC2(C)C(=O)Nc2cnc3ccccc3c2)cc1 (stereo unspecified) ?
NR5A2 inv ag: inactive; COUP-TFII inh: 45; NCOA3 inh: inactive; NCOA2 inhibitor: inactive; GalR3 antag: inactive; NCOA1 inh: inactive; Gal4-VP16 ctr: inactive; COUP-TFII conf: inactive

Results for Cn1c(NC2=NC3(CCCC3)C3=C(CCCC3=O)N2)nc2ccccc21 ?
COUP-TFII inh: inactive

How did CCOC(=O)NC[C@@]1(C(=O)OC)CC(=O)N(Cc2ccc(Cl)cc2)[C@@H]1c1ccc(OC)cc1 do in these assays?
COUP-TFII inh: inactive; NCOA2 inhibitor: inactive

How did O=C(Nc1ccc(Oc2ccccc2)cc1)c1csc([C@@H]2C[C@H](O)[C@@H](CO)O2)n1 do in these assays?
NR5A2 inv ag: inactive; COUP-TFII inh: 52; NCOA3 inh: inactive; NCOA2 inhibitor: inactive; GalR3 antag: inactive; NCOA1 inh: inactive; Gal4-VP16 ctr: inactive; COUP-TFII conf: inactive

Results for Cc1ccc(S(=O)(=O)NC[C@@H]2C[C@H](c3ccccc3)ON2S(=O)(=O)c2ccc(C)cc2)cc1 ?
COUP-TFII inh: inactive

How did CCCCc1c(-c2ccccc2OC)ncn1Cc1ccc(C)cc1 do in these assays?
COUP-TFII inh: inactive; NCOA2 inhibitor: inactive; GalR3 antag: inactive
